Measurements: PubChem BioAssay AID1220 (Sanford-Burnham Center for Chemical Genomics, 2008)
“And” between values parts separate entries of the source, which are not always exact repeats. Equal values may be shown once. Out of some 190,000 compounds screened, about 1,300 (0.68%) were called active. The sample holds actives, similar compounds and a random draw of the others, so the mix is not that of the screen. Values without a mark were called inactive. No stated cut-off is given here; in the data, active means inhibition above about 50%; inactive means the rest.

biological target: Mannose-6-phosphate isomerase (Homo sapiens) (UniProt P34949); assay: MPI inhibition at elevated mannose 6-phosphate – biochemical, fluorescence intensity, high mannose 6-phosphate, primary screen (AID 1220); conditions: recombinant PMI enzyme, coupled fluorescence intensity; at 20 µM; stronger effect = higher value
Sequence (P34949 whole entry, looked up): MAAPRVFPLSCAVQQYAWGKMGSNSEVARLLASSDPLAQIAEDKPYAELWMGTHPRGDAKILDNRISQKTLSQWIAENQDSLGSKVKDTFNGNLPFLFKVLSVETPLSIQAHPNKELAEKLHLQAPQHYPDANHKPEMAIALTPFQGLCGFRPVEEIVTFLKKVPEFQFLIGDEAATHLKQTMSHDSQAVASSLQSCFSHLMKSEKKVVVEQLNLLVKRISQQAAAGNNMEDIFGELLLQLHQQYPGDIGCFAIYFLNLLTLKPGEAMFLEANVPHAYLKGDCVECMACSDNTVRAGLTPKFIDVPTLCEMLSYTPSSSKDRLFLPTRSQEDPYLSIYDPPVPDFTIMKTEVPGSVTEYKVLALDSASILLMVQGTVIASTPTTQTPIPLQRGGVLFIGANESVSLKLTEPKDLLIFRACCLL

`Cc1[nH][nH]c(=O)c1C(c1c(C)[nH][nH]c1=O)c1cn(Cc2cccc3ccccc23)c2ccccc12` was tested, and the inhibition was 56% (active).
For `Cc1[nH][nH]c(=O)c1C(c1c(C)[nH][nH]c1=O)c1cn(Cc2ccccc2Cl)c2ccccc12`, the inhibition was 50.3% (active).
For `CCC(=O)Nc1cc2[nH]c(=O)cc(C)c2cc1C`, the inhibition was 54.6% (active).
For `Cc1ccccc1N=Cc1cc2c(cc1O)OC(N)=C(C#N)C2c1ccccc1` (centres undefined), the inhibition was 55% (active).
With `COc1ccc(N=Cc2cc3c(cc2O)OC(N)=C(C#N)C3c2ccccc2)cc1` (centres undefined) the inhibition was 50.4% (active).
In the case of `CCOC(=O)c1cc2c(ccn2C)n1Cc1ccccc1Cl`, the inhibition is reported as 50.5% (active).
`CCOC(=O)c1cc2c(ccn2C)n1Cc1ccc(Cl)cc1` was tested, and the inhibition was 52.4% (active).
In the case of `CCOC(=O)c1cc2c(ccn2C)n1CC(=O)N1C(C)CCCC1C` (centres undefined), the inhibition is reported as 52% (active).
In the case of `NC(Cc1c[nH]c2ccccc12)C(=O)NCc1ccco1` (centres undefined), the inhibition is reported as 55.4% (active).
`Cc1ccc(C=Nc2cccnc2N)cc1` was tested, and the inhibition was 63.2% (active).
For `COc1ccc(C=Nc2cccc3ncccc23)cc1`, the inhibition was 63.3% (active).
For `COc1cc(CNc2ccc(N3CCCC3)cc2)ccc1OCc1ccccc1`, the inhibition was 71.5% (active).
`COc1cc(CNc2ccc(O)cc2)cc(Br)c1OCc1ccccc1F` was tested, and the inhibition was 57.4% (active).
With `COc1ccc(NCc2ccc(OC)c(OC)c2)cc1` the inhibition was 60.3% (active).
With `COc1cc(CNc2ccc(N3CCCC3)cc2)ccc1OCc1ccccc1F` the inhibition was 55.7% (active).
For `CN(C)c1cccc2c(C=C(C#N)C#N)ccc(N(C)C)c12`, the inhibition was 63.9% (active).
In the case of `CN(C)c1cccc2c(/C=N/O)ccc(N(C)C)c12`, the inhibition is reported as 51.7% (active).
With `Nc1cnccc1C(=O)O` the inhibition was 63.7% (active).
`CC(=O)Nc1cccc(NC(=S)Nc2ccc(F)cc2F)c1` was tested, and the inhibition was 55.8% (active).
`c1cnc2c(c1)ccc1cccnc12` was tested, and the inhibition was -13% and -7.3%.
In the case of `Cc1ccc2ncccc2c1N`, the inhibition is reported as 63.7% (active).
`Cc1ccc2cccnc2c1N` was tested, and the inhibition was 70.5% (active).

Point of comparison: `Cc1ccc2ncccc2c1[N+](=O)[O-]`, inhibition 9.7%. Against it:
- O=c1c2ccccc2ncn1Cc1cccc2ccccc12 — lower, 7.1%
- Cc1nccn1Cc1cccc2ccccc12 — lower, -0.7%
- CCOC(=O)N1CCN(C(=O)CS(=O)(=O)c2cn(Cc3ccccc3Cl)c3ccccc23)CC1 — lower, 3.6%
- COC(=O)N/N=C/c1cn(Cc2ccccc2Cl)c2ccccc12 — higher, 16.8%
- O=C(O)c1ccc(Cl)c(S(=O)(=O)Nc2ccccc2N2CCOCC2)c1 — lower, -3.7%
- CC(C)=C1C2C=CC1C(C(=O)Nc1cccc(C)c1)C2C(=O)O (centres undefined) — lower, 0.3%
- O=C(COC(=O)c1cc(=O)c2ccccc2o1)NC1CCCC1 — higher, 30.5%
- CCC(=O)Nc1cc2c(C)cc(=O)oc2cc1C — lower, -14.2%
- CCCCCC(=O)Nc1cc2[nH]c(=O)cc(COC)c2cc1C — lower, -2.7%
- C#CCOCCOCCOCCNc1nc(N2CCN(C(=O)[C@H](C)n3cc(CCCN=C(N)N)nn3)CC2)nc(N2CCN(C(=O)[C@H](Cc3ccc(O)cc3)n3cc(CCO)nn3)CC2)n1 — lower, -38%
- COc1ccc(C(CC(=O)c2ccccc2)CC(=O)c2ccccc2)cc1OC — lower, 4%
- Cc1ccc(N=Cc2cc3c(cc2O)OC(N)=C(C#N)C3c2ccccc2)cc1 (centres undefined) — higher, 10.5%
- N#CC1=C(N)Oc2cc(O)c(C=Nc3ccccc3)cc2C1c1ccccc1 (centres undefined) — lower, -4%
- N#CC1=C(N)Oc2cc(O)ccc2C1c1ccccc1 (centres undefined) — lower, 7.4%
- Cc1ccc(C2C(C#N)=C(N)Oc3cc4c(cc32)OCO4)cc1 (centres undefined) — lower, 0.5%
- Clc1ccc(C2=NCCN2)cc1 — lower, 1.4%
- O=C(Cc1ccc(F)cc1)N/N=C/c1ccccn1 — higher, 16.5%
- Cn1c(=O)[nH]c(=O)c2c1nc(N1CCOCC1)n2CC(O)COc1ccc2ccccc2c1 (centres undefined) — lower, 6.5%
- O=C(NC1CCCc2ccccc21)c1ccc(CNc2c(N3CCOCC3)c(=O)c2=O)cc1 (centres undefined) — lower, -6.9%
- CCOC(=O)c1cc2c(ccn2C)n1Cc1ccccc1C — higher, 22.3%
- CCOC(=O)c1cc2c(ccn2C)n1CC(=O)N1CCC(C)CC1 — higher, 13.8%
- CCOC(=O)c1cc2c(ccn2C)n1CC(=O)N(C)C — higher, 44.7%
- CCOC(=O)c1cc2c(ccn2C)n1CC(=O)N1CCCC(C)C1 (centres undefined) — lower, 7.2%
- CCOC(=O)c1cc2c(ccn2C)n1Cc1ccc(C#N)cc1 — higher, 35.1%
- CCOC(=O)c1cc2c(ccn2C)n1Cc1cc(C)ccc1C — higher, 22.9%
- CCOc1cc(CNCc2ccccn2)cc(Cl)c1OC — lower, -0.7%
- Cc1noc(C)c1C(=O)Nc1sc2c(c1C(N)=O)CCC2 — lower, 0.1%
- Cc1ccccc1CSc1nc2c(c(=O)[nH]1)CCC2 — lower, 6.8%
- O=C(O/N=C1\CCCc2ccccc21)c1cccc(Cl)c1 — lower, 7.1%
- CCN(CCn1cccn1)C(=O)CCc1nnc(-c2ccc3c(c2)OCO3)o1 — lower, 5.8%
- CN(C)S(=O)(=O)c1ccc(C(=O)Nc2cc(=O)n(C)c(=O)n2C)cc1 — lower, 3.9%
- O=C(c1nc2ncccn2n1)N1CCN(c2ccc(F)cc2)CC1 — higher, 15%
- O=C(CCc1c[nH]c2ccccc12)NCc1ccco1 — lower, -5.8%
- O=C(Cc1c[nH]c2ccccc12)NCc1ccco1 — lower, 7.4%
- COc1ccc(OCC(=O)Nn2c(-c3ccc(C)cc3)nc3ccccc3c2=O)cc1 — higher, 12.7%
- O=c1[nH]c2cc3c(cc2cc1CN(Cc1nnnn1CC1CCCO1)C1CCCCC1)OCO3 (centres undefined) — lower, 5.5%
- COc1ccc(/C=N\n2nnc3ccccc32)cc1 — lower, -4.2%
- Nc1ncc(Br)cc1N=Cc1ccccc1 — higher, 24.6%
- COc1ccc(OCC(=O)Nc2cccc3ncccc23)cc1 — lower, 3.4%
- Cc1ccc(C=Nc2ccccc2C(N)=O)cc1 — lower, 0.6%
- Cc1ccc(NC(=O)CCC(=O)N/N=C/c2cccs2)cc1 — lower, -0.5%
- COc1cc(CNc2ccc(N3CCN(C(C)=O)CC3)cc2)ccc1OCc1ccc(F)cc1 — higher, 27%
- COc1cc(CNc2ccc(N3CCN(C(C)=O)CC3)cc2)ccc1OCc1ccccc1 — higher, 38.7%
- COc1cc(CNc2ccc(O)cc2)cc(Br)c1OCc1ccccc1 — higher, 49.4%
- COc1ccc(CNS(=O)(=O)NCc2ccc(OC)c(OC)c2)cc1 — lower, -3.8%
- COc1cc(CNCCCCO)ccc1OCc1ccccc1F — lower, 2.9%
- COc1ccc(CNc2ccc(C)c(C)c2)cc1 — lower, 9.2%
- CCOc1cc(CNc2ccc(O)cc2)cc(Br)c1OCc1ccccc1F — higher, 29.5%
- CCNCc1ccc(OCc2ccccc2F)c(OC)c1 — lower, -4.4%
- Cc1cccc(C)c1NC(=O)C1=C(O)c2sccc2N(C)S1(=O)=O — lower, 2.2%
- CCOC(=O)c1c(NC(=O)CSc2nnc(CNC(=O)c3ccco3)n2C)sc2c1CCC2 — lower, 4.5%
- CCCCCNCc1cccn1C — lower, -9.2%
- CCC(CC)N=C1NS(=O)(=O)c2cc([N+](=O)[O-])ccc21 — lower, -4.3%
- Cc1cc(=O)oc2cc(OCC(O)CN3CCN(c4ccc(F)cc4)CC3)ccc12 (centres undefined) — lower, 7.1%
- O=C(COC(=O)COc1ccccc1)Nc1ccccc1OC(F)F — lower, -0.8%
- Cc1cccc(NS(=O)(=O)c2cc(C(=O)N3CCOCC3)ccc2Cl)c1 — lower, 6.8%
- CN(C)c1cccc(C(=O)NC2CCCCCC2)c1 — lower, 5.6%
- Cc1ccccc1CN(C)CC(=O)Nc1c(C)cccc1C(C)C — lower, 0.5%
- CN(C)c1ccc(/C=N/O)cc1 — higher, 44.3%
- Cc1cccc(OCCOc2ccccc2C=C(C#N)C#N)c1 — higher, 11%
- CC(=O)c1ccc(N(C)C)c2c(N(C)C)cccc12 — higher, 38.5%
- Cc1ccccc1OCCOc1ccccc1C=C(C#N)C#N — higher, 16.3%
- CCOC(=O)C1CCN(C(=O)c2ccc3c(c2)OCO3)CC1 — higher, 11.2%
- COc1ccccc1OCC(=O)Nn1c(=S)[nH]c2ncccc2c1=O — lower, -3.7%
- CC(c1ccccc1)n1cc(C(=O)NCCN2CCOCC2)nn1 (centres undefined) — lower, -7.2%
- Cc1csc(NC(=O)c2ccccc2[N+](=O)[O-])n1 — lower, -6.4%
- COC(=O)c1ccncc1N — lower, 8.9%
- Nc1ccc(Br)cc1C(=O)O — lower, 1.2%
- COc1ccc(NC(=O)CSc2nc3c(c(=O)n2-c2ccccc2)SCC3)c(OC)c1 — lower, 2.7%
- CCN(CC)C(=O)c1cn(CC)c(=O)c2cc(OC)c(OC)cc12 — lower, -0.2%
- CC(=O)Nc1cccc(NC(=S)Nc2ccc(F)c(Cl)c2)c1 — higher, 41.1%
- CC(=O)Nc1cccc(NC(=O)Nc2ccc(F)cc2F)c1 — higher, 19.6%
- COc1cccc(-n2c(Cc3cc(=O)[nH]c(=O)[nH]3)nnc2SCC(=O)N2CCC(C)CC2)c1 — lower, 3.3%
- CCOC(=O)c1c(C)[nH]c(C)c1C(=O)COC(=O)c1ccc(S(=O)(=O)N(CC)CC)cc1 — lower, 4.4%
- Nc1ccc2ncccc2c1N — higher, 49.6%
- Cc1ccc2nc(C)c(C)nc2c1N — higher, 23.4%
- O=C(c1cnc2n(c1=O)CCS2)N(c1ccccc1)C1CCCCC1 — lower, -10.4%
- CCc1ccc(NC(=O)c2c(C(=O)Nc3ccccc3)sc3nc(C)cc(=O)n23)cc1 — lower, -2.4%
- CCOC(=O)N1CCN(Cc2c(NC(=O)c3ccco3)sc(C)c2C)CC1 — lower, 3.6%
- CC1=NC(C)(C)Cc2ccccc21 — higher, 11%
- CC1(C)CC(=O)C(C2=NC(C)(C)Cc3ccccc32)=C(O)C1 — lower, -9.5%
